Where a chain is given by its changes, count along the chain named.
Key:
Assay in all cases: PBM; 200 nM protein, PBS
Settings in all cases: dsDNA, one strand shown
VENTX [1] = biological target: T1, VENTX (Homo sapiens, UniProt O95231 78-163, R121Q)
T1 sequence: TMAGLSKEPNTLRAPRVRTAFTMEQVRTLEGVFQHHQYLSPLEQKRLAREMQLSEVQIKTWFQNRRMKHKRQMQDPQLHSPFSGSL

ALX4 = ALX4 (Homo sapiens, UniProt Q9H161 200-286)
PRRX1 [2] = biological target: PRRX1 (Homo sapiens, UniProt P54821 80-166, F113S)
VENTX [3] = biological target: T2, VENTX (Homo sapiens, UniProt O95231 78-163, Y115F)
T2 sequence: T1 sequence with Y38F, Q44R

HOXA2 [4] = biological target: HOXA2 (Homo sapiens, UniProt O43364 129-215, R185T)
HOXA2 (Homo sapiens, UniProt O43364 129-215, R185T), sequence (O43364 129-215 R185T): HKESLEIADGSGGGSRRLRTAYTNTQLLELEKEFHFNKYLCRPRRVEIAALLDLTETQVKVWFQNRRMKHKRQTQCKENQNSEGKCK

PAX4 = biological target: T3, PAX4 (Homo sapiens, UniProt O43316 9-242, R200Q)
T3 sequence: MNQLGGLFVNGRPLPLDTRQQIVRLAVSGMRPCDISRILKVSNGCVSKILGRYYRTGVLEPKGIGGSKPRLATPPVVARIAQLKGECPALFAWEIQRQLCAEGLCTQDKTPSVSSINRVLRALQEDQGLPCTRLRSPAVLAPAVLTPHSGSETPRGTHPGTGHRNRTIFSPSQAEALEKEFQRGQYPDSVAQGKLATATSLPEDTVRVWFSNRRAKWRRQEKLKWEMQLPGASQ

MSX2 [5] = biological target: MSX2 (Homo sapiens, UniProt P35548 130-214)
MSX2 (Homo sapiens, UniProt P35548 130-214), sequence (P35548 130-214): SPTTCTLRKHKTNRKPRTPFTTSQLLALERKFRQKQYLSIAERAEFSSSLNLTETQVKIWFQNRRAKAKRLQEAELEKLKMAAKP

MSX2 [6] = biological target: MSX2 (Homo sapiens, UniProt P35548 130-214, F161Y)
MSX2 (Homo sapiens, UniProt P35548 130-214, F161Y), sequence (P35548 130-214 F161Y): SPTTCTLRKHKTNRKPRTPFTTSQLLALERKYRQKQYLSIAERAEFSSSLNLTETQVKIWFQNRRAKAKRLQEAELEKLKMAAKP

VAX1 [7] = biological target: VAX1 (Homo sapiens, UniProt Q5SQQ9 86-172, T142I)
VAX1 (Homo sapiens, UniProt Q5SQQ9 86-172, T142I), sequence (Q5SQQ9 86-172 T142I): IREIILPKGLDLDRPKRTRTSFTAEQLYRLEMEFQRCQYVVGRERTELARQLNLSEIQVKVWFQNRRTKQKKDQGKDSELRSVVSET

PRRX1 [8] = biological target: PRRX1 (Homo sapiens, UniProt P54821 80-166)
PRRX1 (Homo sapiens, UniProt P54821 80-166), sequence (P54821 80-166): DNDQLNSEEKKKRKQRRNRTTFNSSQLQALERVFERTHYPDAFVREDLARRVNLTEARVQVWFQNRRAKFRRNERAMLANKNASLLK

VAX1 [9] = biological target: VAX1 (Homo sapiens, UniProt Q5SQQ9 86-172, K157R)
VAX1 (Homo sapiens, UniProt Q5SQQ9 86-172, K157R), sequence (Q5SQQ9 86-172 K157R): as the sequence (Q5SQQ9 86-172 T142I) above, with I57T, K72R counted along it

HOXA4 [10] = biological target: HOXA4 (Homo sapiens, UniProt Q00056 201-287, R217L)
HOXA4 (Homo sapiens, UniProt Q00056 201-287, R217L), sequence (Q00056 201-287 R217L): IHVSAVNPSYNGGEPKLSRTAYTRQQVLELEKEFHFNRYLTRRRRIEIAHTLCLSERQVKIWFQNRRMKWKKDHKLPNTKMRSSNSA

HOXA4 [11] = biological target: HOXA4 (Homo sapiens, UniProt Q00056 201-287, W262F)
HOXA4 (Homo sapiens, UniProt Q00056 201-287, W262F), sequence (Q00056 201-287 W262F): as the sequence (Q00056 201-287 R217L) above, with L17R, W62F counted along it

HOXA2 [12] = biological target: HOXA2 (Homo sapiens, UniProt O43364 129-215, R185K)
HOXA2 (Homo sapiens, UniProt O43364 129-215, R185K), sequence (O43364 129-215 R185K): as the sequence (O43364 129-215 R185T) above, with T57K counted along it

PRRX1 (Homo sapiens, UniProt P54821 80-166, F113S), sequence (P54821 80-166 F113S): as the sequence (P54821 80-166) above, with F34S counted along it
ALX4, sequence (Q9H161 200-286): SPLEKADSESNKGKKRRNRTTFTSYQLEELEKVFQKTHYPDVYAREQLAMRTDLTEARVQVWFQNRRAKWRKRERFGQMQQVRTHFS

| Sequence | binding signal (VENTX [1]) | binding signal (ALX4) | binding signal (PRRX1 [2]) | binding signal (VENTX [3]) | binding signal (HOXA2 [4]) | binding signal (PAX4) | binding signal (MSX2 [5]) | binding signal (MSX2 [6]) | binding signal (VAX1 [7]) | binding signal (PRRX1 [8]) | binding signal (VAX1 [9]) | binding signal (HOXA4 [10]) | binding signal (HOXA4 [11]) | binding signal (HOXA2 [12]) |
| --- | --- | --- | --- | --- | --- | --- | --- | --- | --- | --- | --- | --- | --- | --- |
| AATTAGCG | 11.9 upbm affinity estimate (log intensity, higher = more binding, comparable within an allelic series) | 13.9 upbm affinity estimate (log intensity, higher = more binding, comparable within an allelic series) | 11 upbm affinity estimate (log intensity, higher = more binding, comparable within an allelic series) | 11.6 upbm affinity estimate (log intensity, higher = more binding, comparable within an allelic series) | 12.6 upbm affinity estimate (log intensity, higher = more binding, comparable within an allelic series) | 12.3 upbm affinity estimate (log intensity, higher = more binding, comparable within an allelic series) | 13.5 upbm affinity estimate (log intensity, higher = more binding, comparable within an allelic series) | 13 upbm affinity estimate (log intensity, higher = more binding, comparable within an allelic series) | 12.4 upbm affinity estimate (log intensity, higher = more binding, comparable within an allelic series) | 13.3 upbm affinity estimate (log intensity, higher = more binding, comparable within an allelic series) | 12.5 upbm affinity estimate (log intensity, higher = more binding, comparable within an allelic series) |  |  |  |
| CCAATTAC |  | 13.8 upbm affinity estimate (log intensity, higher = more binding, comparable within an allelic series) | 11.1 upbm affinity estimate (log intensity, higher = more binding, comparable within an allelic series) |  |  |  | 13.9 upbm affinity estimate (log intensity, higher = more binding, comparable within an allelic series) | 13.5 upbm affinity estimate (log intensity, higher = more binding, comparable within an allelic series) |  | 13.4 upbm affinity estimate (log intensity, higher = more binding, comparable within an allelic series) |  |  |  |  |
| AATTAACG | 11.7 upbm affinity estimate (log intensity, higher = more binding, comparable within an allelic series) | 13.9 upbm affinity estimate (log intensity, higher = more binding, comparable within an allelic series) | 11.1 upbm affinity estimate (log intensity, higher = more binding, comparable within an allelic series) | 11.5 upbm affinity estimate (log intensity, higher = more binding, comparable within an allelic series) |  | 12 upbm affinity estimate (log intensity, higher = more binding, comparable within an allelic series) |  |  |  | 13.3 upbm affinity estimate (log intensity, higher = more binding, comparable within an allelic series) |  | 12.1 upbm affinity estimate (log intensity, higher = more binding, comparable within an allelic series) | 11.6 upbm affinity estimate (log intensity, higher = more binding, comparable within an allelic series) |  |
| AATTAGAT |  | 13.7 upbm affinity estimate (log intensity, higher = more binding, comparable within an allelic series) | 11.1 upbm affinity estimate (log intensity, higher = more binding, comparable within an allelic series) |  |  | 12 upbm affinity estimate (log intensity, higher = more binding, comparable within an allelic series) |  |  |  | 13.3 upbm affinity estimate (log intensity, higher = more binding, comparable within an allelic series) |  |  |  |  |
| AATTAAAT |  | 13.9 upbm affinity estimate (log intensity, higher = more binding, comparable within an allelic series) | 11.3 upbm affinity estimate (log intensity, higher = more binding, comparable within an allelic series) |  |  | 12.2 upbm affinity estimate (log intensity, higher = more binding, comparable within an allelic series) | 13.6 upbm affinity estimate (log intensity, higher = more binding, comparable within an allelic series) | 13.1 upbm affinity estimate (log intensity, higher = more binding, comparable within an allelic series) |  | 13.4 upbm affinity estimate (log intensity, higher = more binding, comparable within an allelic series) |  |  | 11.4 upbm affinity estimate (log intensity, higher = more binding, comparable within an allelic series) |  |
| CCCAGGCG |  |  |  |  | 7.06 upbm affinity estimate (log intensity, higher = more binding, comparable within an allelic series) |  |  |  |  |  |  |  |  | 10.1 upbm affinity estimate (log intensity, higher = more binding, comparable within an allelic series) |
| CCCAATTA | 11.7 upbm affinity estimate (log intensity, higher = more binding, comparable within an allelic series) | 13.9 upbm affinity estimate (log intensity, higher = more binding, comparable within an allelic series) | 11.3 upbm affinity estimate (log intensity, higher = more binding, comparable within an allelic series) | 11.5 upbm affinity estimate (log intensity, higher = more binding, comparable within an allelic series) | 12.5 upbm affinity estimate (log intensity, higher = more binding, comparable within an allelic series) | 11.9 upbm affinity estimate (log intensity, higher = more binding, comparable within an allelic series) | 14 upbm affinity estimate (log intensity, higher = more binding, comparable within an allelic series) | 13.7 upbm affinity estimate (log intensity, higher = more binding, comparable within an allelic series) | 12.3 upbm affinity estimate (log intensity, higher = more binding, comparable within an allelic series) | 13.4 upbm affinity estimate (log intensity, higher = more binding, comparable within an allelic series) | 12.6 upbm affinity estimate (log intensity, higher = more binding, comparable within an allelic series) |  |  |  |
| AATTAGCA | 11.7 upbm affinity estimate (log intensity, higher = more binding, comparable within an allelic series) | 13.6 upbm affinity estimate (log intensity, higher = more binding, comparable within an allelic series) | 11 upbm affinity estimate (log intensity, higher = more binding, comparable within an allelic series) | 11.5 upbm affinity estimate (log intensity, higher = more binding, comparable within an allelic series) | 12.4 upbm affinity estimate (log intensity, higher = more binding, comparable within an allelic series) | 11.9 upbm affinity estimate (log intensity, higher = more binding, comparable within an allelic series) |  |  |  | 13.2 upbm affinity estimate (log intensity, higher = more binding, comparable within an allelic series) |  |  | 11.5 upbm affinity estimate (log intensity, higher = more binding, comparable within an allelic series) | 13 upbm affinity estimate (log intensity, higher = more binding, comparable within an allelic series) |
| CCAATTAG | 12.3 upbm affinity estimate (log intensity, higher = more binding, comparable within an allelic series) | 14.1 upbm affinity estimate (log intensity, higher = more binding, comparable within an allelic series) | 11.2 upbm affinity estimate (log intensity, higher = more binding, comparable within an allelic series) | 11.9 upbm affinity estimate (log intensity, higher = more binding, comparable within an allelic series) | 12.9 upbm affinity estimate (log intensity, higher = more binding, comparable within an allelic series) | 12.2 upbm affinity estimate (log intensity, higher = more binding, comparable within an allelic series) | 14 upbm affinity estimate (log intensity, higher = more binding, comparable within an allelic series) | 13.7 upbm affinity estimate (log intensity, higher = more binding, comparable within an allelic series) | 12.6 upbm affinity estimate (log intensity, higher = more binding, comparable within an allelic series) | 13.4 upbm affinity estimate (log intensity, higher = more binding, comparable within an allelic series) | 12.9 upbm affinity estimate (log intensity, higher = more binding, comparable within an allelic series) |  |  | 13.3 upbm affinity estimate (log intensity, higher = more binding, comparable within an allelic series) |
